Experimental findings from PubChem BioAssay AID1347070 (National Center for Advancing Translational Sciences (NCATS), 2019) are described below.

Hit rate of the full screen: of about 94,000 compounds, about 20 (0.02%) were called active. Another 1% or so got no clear call; they are omitted. The call rests on the fitted dose curve; in most records, active means well fitted activation curve with a large enough effect; inconclusive means small, poorly fitted or top-dose-only effect; inactive means flat fitted curve, though single readings scatter. A selection follows.

This assay in a line: qHTS of alpha-syn Inhibitors: NCGC Sytravon Library Screen. The conditions noted are these: S. cerevisiae alpha-synuclein toxicity rescue, BacTiter-Glo growth, 24 h; series mostly up to 46.1 µM. The source says:
The goal of this project is to identify new chemical probes capable of reversing the toxicity associated with the Parkinson disease-related protein, alpha-synuclein. Compounds will be selected on their ability to restore growth in yeast cells expressing toxic levels of alpha-synuclein. These compounds will provide a complementary approach to deciphering the tangled mechanisms of toxicity and protection that we have uncovered through genome-wide genetic screens and are beginning to uncover in a large-scale proteomics analysis with mass spectroscopy. To this end, a miniaturized assay was developed to be screened against the Molecular Libraries Small Molecule Repository (MLSMR) to discover alpha-synuclein inhibitors. […] The phenotype of interest will be that of an Activator and this screen is run against the NCGC Sytravon Library collection. NIH Chemical Genomics Center [NCGC] NIH Molecular Libraries Probe Centers Network [MLPCN] MLPCN Grant: NS060957 Assay Submitter (PI): Susan Lindquist, Whitehead Institute/MIT
Dispense 2.5 microL yeast galactose medium per 1536-well plate, pin compound, dispense 2.5 microL alpha-synuclein expressing yeast in galactose medium at OD600=0.02 (pregrown in raffinose medium to mid-log phase) per well, incubate for 24 hr at 30 deg C, and cell growth will be measured using 5 microL of Bactiter/Glo reagent to entire plate and read using Luminescence Protocol in ViewLux.
`COc1cc(CNC2CCCC2)c(Br)cc1OCc1ccccc1`: the outcome was inactive.
On to `Cc1ccc(C(=O)N[C@H](C(=O)N2CCN(c3ncccn3)CC2)C(C)C)cc1`, for which the molecule was called inactive.
As for `Cc1nnc(SC(C(=O)c2ccccc2)c2ccccc2)[nH]c1=O` (configuration not stated), the molecule was called inactive.
For `CCOC(=O)C1=C(CC)OC(N)=C(C#N)C1c1ccc(F)cc1F` (configuration not stated), the outcome was inactive.
As for `COc1ccc(NC(=O)C2=C(C)NC(=O)NC2c2ccccc2[N+](=O)[O-])cc1` (configuration not stated), the call was inactive.
Consider `NC(=O)CCN1CCN(S(=O)(=O)/C=C/c2ccccc2)CC1`, for which the molecule was called inactive.
As for `COc1ccccc1N1CCN(CC(=O)NCCc2ccc(S(N)(=O)=O)cc2)CC1`, the call was inactive.
With `O=C(O)Cc1csc(-c2cccc(Oc3ccccc3)c2)n1` the entry was “inactive”; with `O=C(CN1CCCCCC1)NCCN1C(=O)S/C(=C\c2ccccc2Cl)C1=O`, “inactive”.
Turning to `CCOC(=O)c1cnn2c(SC)ncnc12`, the result was inactive.
With `CCCCN1C(=O)C(CC(=O)NCc2cccs2)CC(C(=O)N2CCOCC2)=C1C` (configuration not stated) the entry was “inactive”.
With `OCCC#Cc1ccc(CN2CCN(Cc3ccsc3)C(CCO)C2)cc1` (configuration not stated), the result was inactive.
With `CCC(CC)C(=O)Nc1c2c(nn1-c1ccc(C)cc1)CS(=O)(=O)C2` the entry was “inactive”.
With `Cc1cccc(NC(=O)CCn2c(=O)oc3ccccc32)c1` the entry was “inactive”; with `CCCCN(C(=O)CSCc1ccc(C)cc1)c1c(N)n(Cc2ccccc2)c(=O)[nH]c1=O`, “inactive”; with `O=C(CN1CCCSc2ccccc21)N1CCN(S(=O)(=O)c2ccccc2)CC1`, “inactive”.
For the molecule `O=C(C1CCCO1)N1CCN(C(=O)C23CC4CC(CC(C4)C2)C3)CC1` (configuration not stated), the molecule was classed as inactive.
With `CCOC(=O)C(C(=O)c1ccccc1)C(c1ccccc1)c1nccc2ccccc12` (configuration not stated), the molecule was classed as inactive.
Consider `COc1cccc(N2CC(C(=O)NCc3n[nH]c(=O)c4ccccc34)CC2=O)c1` (configuration not stated), for which the molecule was classed as inactive.
In the case of `CCCCS(=O)c1snnc1C` (configuration not stated), the molecule was classed as inactive.
`Cc1ccc(NC(=O)NC(=O)N(C2CCCCC2)S(=O)(=O)c2ccccc2)cc1`: the result was inactive.
With `O=C(Nc1ccccc1C(=O)N1CCOCC1)c1ccc(CSc2ccccc2)cc1` the entry was “inactive”; with `CCN(CC)C(=O)C1=C(C)N(Cc2ccc(OC)cc2)C(=O)C(CC(=O)NCCCCc2ccccc2)C1` (configuration not stated), “inactive”.
For `CN(C)CCOCCOc1ccc(Cl)c2ccccc12`, the result was inactive.
For `O=C(Nc1cccc([N+](=O)[O-])c1)Nc1ccc(Cl)cn1`, the call was inactive.
Consider `O=C(NCC(F)(F)F)c1ccc(S(=O)(=O)NCCc2ccc3c(c2)OCCO3)cc1`, for which the call was inactive.
On to `CC(=O)c1cnc(SCC(=O)O)nc1C`, for which the outcome was inactive.
For `CN(C(=O)COC(=O)c1ccc(Br)o1)c1c(N)n(Cc2ccccc2)c(=O)[nH]c1=O`, the outcome was inactive.
As for `COc1ccc(CNC(=O)C2CCN(S(=O)(=O)c3ccc(SC)cc3)CC2)cc1`, the molecule was classed as inactive.
As for `CCOC(=O)c1sc(NC(=O)c2sc(C)nc2C)nc1C`, the call was inactive.
On to `CCN(CC(=O)NCCc1ccccc1)S(=O)(=O)c1ccccc1`, for which the result was inactive.
As to `CCc1ccccc1OCC(=O)Nc1ccc2c(c1)OCCO2`, the result was inactive.
With `CCN(CC)CCn1c2c(c(SCC(=O)Nc3ccc(C(C)C)cc3)nc1=O)CCC2` the entry was “inactive”.
Regarding `CCC(=O)c1ccc(OCC(=O)N(CC)CC2COc3ccccc3O2)cc1` (configuration not stated), the call was inactive.
Then `CC(=O)Nc1ccc2nc(NC(=O)CS(=O)(=O)c3ccc(F)cc3)sc2c1`, with “inactive”.
Turning to `COc1ccc(NC(=O)CCC(=O)Nc2cc(OC)c(NC(=O)c3ccco3)cc2OC)c(OC)c1`, the outcome was inactive.
Turning to `COc1cc(NC(=O)CN(C)S(=O)(=O)c2ccc3nc(C)sc3c2)cc(OC)c1`, the result was inactive.
As for `CCCCn1c(SCC(=O)N2CCOCC2)nc2c1c(=O)n(C)c(=O)n2C`, the molecule was classed as inactive.
As to `CSc1nnc(C2CCCN(CC(=O)Nc3ccccc3N3CCOCC3)C2)n1C(C)C` (configuration not stated), the molecule was called inactive.
On to `Cc1cc2cc3n(c2nn1)N=C(Cl)CC3`, for which the molecule was classed as inactive.
For `CCOc1ccc(-c2n[nH]c(C)c2-c2ccccn2)c(O)c1`, the call was inactive.
For `O=C(Nc1cc(F)ccc1F)c1ccc2c(=O)n3c(nc2c1)CCC3`, the call was inactive.
As for `COc1ccc(NC(=O)CC2C(=O)NC3CCCCC3N2C(=O)c2ccc(F)cc2)cc1` (configuration not stated), the molecule was classed as inactive.
On to `O=C(Nc1ccc(F)c([N+](=O)[O-])c1)C1CCCO1` (configuration not stated), for which the call was inactive.
With `CCOC(=O)c1[nH]cnc1C(=O)Nc1ccccc1C` the entry was “inactive”; with `O=C(c1ccccc1)N1CCN(C(=O)c2cc3nc(-c4ccccc4)cc(C(F)(F)F)n3n2)CC1`, “inactive”.
With `O=S(=O)(Nc1ccccc1Br)c1cccs1`, the result was inactive.
For `O=C(Nc1ccccc1C(=O)N1CCCCC1)c1ccco1`, the outcome was inactive.
Turning to `COc1cccc(N2CC(NS(=O)(=O)c3cccs3)CC2=O)c1` (configuration not stated), the result was inactive.
For `Cc1cn([C@H]2C[C@H](O)[C@@H](CNC(=O)[C@H](N)Cc3cccnc3)O2)c(=O)[nH]c1=O`, the molecule was classed as inactive.
For the molecule `COC(=O)c1cc(OCC(=O)NC2CCCc3ccccc32)cc(C(=O)OC)c1` (configuration not stated), the molecule was called inactive.
On to `O=C(Cc1ccccc1)NNC1CC(=O)N(c2ccc(Br)cc2)C1=O` (configuration not stated), for which the molecule was classed as inactive.
On to `CCOC(=O)C1=C(c2ccccc2)NC(=S)NC1c1ccc(Cl)cc1` (configuration not stated), for which the call was inactive.
With `COc1ccc(-n2c(-c3ccc(Cl)cc3)n[nH]c2=S)c(OC)c1` the entry was “inactive”.
Regarding `COc1ccc(CC(=O)NC(C)CCc2ccccc2)cc1` (configuration not stated), the result was inactive.
As to `C/C(CC(=O)NC(C)c1ccccc1)=N\NC(N)=S` (configuration not stated), the call was inactive.
With `CN(C)c1ccc(C(=S)N2CCN(C(=S)Nc3ccc(Cl)cc3)CC2)cc1` the entry was “inactive”.
Take `CCCOc1ccc(/C=N/NC(=O)C2CC2)c(OCCC)c1`: the molecule was classed as inactive.
Then `CCOC(=O)Cc1ncccc1C(=O)Nc1ccc(OC)cc1`, with “inactive”; and `COc1ccc(CN2C(=O)C(CC(=O)NCCCCc3ccccc3)CC(C(=O)N3CCOCC3)=C2C)cc1` (configuration not stated), with “inactive”.
With `CCOC(=O)c1c(NC(=O)COC(=O)c2ccc(S(=O)(=O)C(F)F)cc2)sc(C(=O)N(C)C)c1C` the entry was “inactive”.
Take `CC(=O)Nc1ccc(C(=O)NNC(=O)CCCCC(=O)NNC(=O)c2ccc(NC(C)=O)cc2)cc1`: the outcome was inactive.
With `O=C(O)CC12CC3CC(C1)CC(n1ncc(NCc4ccc(F)cc4)c(Cl)c1=O)(C3)C2`, the call was inactive.
Consider `CCOc1cc2c(Cl)ncnc2c(OCC)c1OCC`, for which the outcome was inactive.
Then `COc1ccc(N2CCN(C(=O)[C@@H](NC(=O)c3cc(OC)cc(OC)c3)C(C)C)CC2)cc1`, with “inactive”; and `O=C(NCCOc1ccccc1)c1ccccc1F`, with “inactive”; and `O=C(CSc1nnc(CN2CCCC2)n1-c1ccc(F)cc1)c1ccc2c(c1)OCO2`, with “inactive”.
